Here are results for 46 compounds from PubChem BioAssay (NCATS).

Inconclusive results are not listed. A call without a number means that no potency is given here. Activity calls are given as the source filed them. Calls follow the shape of the dose curve; as a rule, active = well fitted inhibition curve with a large enough effect; inconclusive = small, poorly fitted or top-dose-only effect; inactive = flat fitted curve, though single readings scatter.

Assay [1] has as its target Glutathione peroxidase 1 (Homo sapiens) (UniProt P07203). Put plainly: Primary qHTS Assay for Inhibitors of Recombinant Selenoprotein Glutathione Peroxidase 1 (GPX1) (AID 1845191). Summed up:
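Recombinant GPX1 (10 nM final) was preincubated with compound for 30 min at room temperature, then reacted with 1 mM GSH, 0.5 mM CHP, 0.5 mM NADPH and 100 nM glutathione reductase; NADPH fluorescence (340/450 nm) was read at 0 and 15 min.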
For orientation: qHTS replaces the single test concentration by a dilution series.

The target of assay [2] is Phospholipid hydroperoxide glutathione peroxidase GPX4 (Homo sapiens) (UniProt P36969). Description: Primary qHTS Assay for Inhibitors of Recombinant Selenoprotein Glutathione Peroxidase 4 (GPX4) (AID 1845192). Summed up: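 GR-coupled readout: 100 nM GR, 1 mM GSH, 0.5 mM NADPH; NADPH fluorescence (ex 340/em 450 nm) read at t=0 and after 15 min RT. GPX4 200 nM, preincubated 30 min with compound; substrate 0.5 mM CHP.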
Phospholipid hydroperoxide glutathione peroxidase GPX4 (Homo sapiens), sequence (P36969 whole entry, looked up): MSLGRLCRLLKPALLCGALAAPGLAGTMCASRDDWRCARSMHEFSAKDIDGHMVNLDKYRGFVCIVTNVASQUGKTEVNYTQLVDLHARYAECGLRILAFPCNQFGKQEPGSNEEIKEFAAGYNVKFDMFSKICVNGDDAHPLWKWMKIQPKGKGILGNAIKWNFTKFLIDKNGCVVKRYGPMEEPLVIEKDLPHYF
Also: nearly all actives have a fitted effect of over 65% in size.
Potency is read from the fitted curve at half-maximal effect.

Glutathione peroxidase 1 (Homo sapiens), sequence (P07203 whole entry, looked up): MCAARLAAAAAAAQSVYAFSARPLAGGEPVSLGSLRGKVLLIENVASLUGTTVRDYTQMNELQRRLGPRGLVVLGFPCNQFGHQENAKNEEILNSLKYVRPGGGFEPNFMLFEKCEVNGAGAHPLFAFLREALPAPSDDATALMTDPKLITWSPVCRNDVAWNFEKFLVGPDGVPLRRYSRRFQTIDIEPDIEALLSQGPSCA

Turning to `CC(N)C(=O)OC(C)(C)Cc1ccc(Cl)cc1` (stereo unspecified), the Potency entry in assay [1] and in assay [2] was “inactive” throughout. Turning to `CC1(C)CCC=[N+]1[O-]`, the Potency result in assay [1] and in assay [2] was “inactive” each time. Take `N[C@@H](CC(=O)O)C(=O)O`: the Potency result in assay [1] and in assay [2] was “inactive” each time. As to `C[N+]1(C)C2CC(OC(=O)[C@H](CO)c3ccccc3)CC1C1OC12` (stereo partly specified), the Potency result in assay [1] and in assay [2] was “inactive” in each case. Take `CN[C@H](CC(C)C)C(=O)N[C@H]1C(=O)N[C@@H](CC(N)=O)C(=O)N[C@H]2C(=O)N[C@H]3C(=O)N[C@H](C(=O)N[C@H](C(=O)O)c4cc(O)cc(O)c4-c4cc3ccc4O)[C@H](O)c3ccc(c(Cl)c3)Oc3cc2cc(c3O[C@@H]2O[C@H](CO)[C@@H](O)[C@H](O)[C@H]2O[C@H]2C[C@](C)(N)[C@H](O)[C@H](C)O2)Oc2ccc(cc2Cl)[C@H]1O`: the Potency result in assay [1] and in assay [2] was “inactive” throughout.

As to `CC1CN(S(=O)(=O)c2cccc3cnccc23)CCN1` (stereo unspecified), the Potency result in assay [1] and in assay [2] was “inactive” in each case. As to `O=C(O)c1cc([N+](=O)[O-])ccc1NCCCc1ccccc1`, the Potency result in assay [1] and in assay [2] was “inactive” each time. For the compound `N#C/C(=C\c1ccc(O)c(O)c1)C(=O)NCc1ccccc1`, the Potency entry in assay [1] and in assay [2] was “inactive” throughout. On to `O=C(c1ccc(Cl)cc1)N1CCN(c2ccc([N+](=O)[O-])c3ncccc23)CC1`, for which the Potency entry in assay [1] and in assay [2] was “inactive” each time. Turning to `O=[N+]([O-])c1ccc(CSc2ncnc3c2ncn3[C@@H]2O[C@H](CO)[C@@H](O)[C@H]2O)cc1`, the Potency entry in assay [1] and in assay [2] was “inactive” in each case.

For `N.N.O=C(O)C1(C(=O)O)CCC1.[Pt]`, in assay [1], the Potency entry is “inactive”. The Potency in assay [2] is 22.7 µM (active). Consider `CN(C)c1nc2c(Br)c(Br)c(Br)c(Br)c2[nH]1`, for which the Potency entry in assay [1] was “inactive”.

As to `CCCC(=O)OC[C@@H](OC(=O)CCC)[C@@H](OC(=O)CCC)[C@H](Cn1c2nc(=O)[nH]c(=O)c-2nc2cc(C)c(C)cc21)OC(=O)CCC`, in assay [1], the Potency result is “inactive”. On to `Cc1c(C(=O)O)c(O)cc2c1C(=O)c1c(O)c([C@@H]3O[C@H](CO)[C@@H](O)[C@H](O)[C@H]3O)c(O)c(O)c1C2=O`, for which the Potency result in assay [1] and in assay [2] was “inactive” each time. As to `COc1cc(/C=C/C(=O)CC(=O)/C=C/c2ccc(O)c(OC)c2)ccc1O`, the Potency entry in assay [1] is “inactive”. In the case of `C=CCc1cccc(/C=N/NC(=O)CN2CCN(Cc3ccccc3)CC2)c1O`, the Potency entry in assay [1] and in assay [2] was “inactive” each time. As to `Nc1ncnc2c1ncn2[C@@H]1O[C@H](COP(=O)(O)OP(=O)(O)OP(=O)(O)OP(=O)(O)OC[C@@H]2O[C@H](n3cnc4c(N)ncnc43)[C@@H](O)[C@H]2O)[C@@H](O)[C@H]1O`, the Potency entry in assay [1] and in assay [2] was “inactive” each time. For the compound `CN(C)c1nc(N)c(C(=O)N=C(N)N)nc1Cl`, the Potency entry in assay [1] and in assay [2] was “inactive” in each case.

For `Brc1cc2c(cc1[C@H]1Nc3ccccc3[C@H]3C=CC[C@H]31)OCO2`, the Potency result in assay [1] and in assay [2] was “inactive” in each case. For the compound `O=C(O)c1cc(=O)c2c(Cl)cc(Cl)cc2[nH]1`, the Potency entry in assay [1] and in assay [2] was “inactive” throughout. Consider `OC[C@H]1O[C@@H](n2cnc3c(NC4CCCCC4)ncnc32)[C@H](O)[C@@H]1O`, for which the Potency entry in assay [1] and in assay [2] was “inactive” each time. For the compound `CN(C)CCn1nnnc1SCC1=C(C(=O)O)N2C(=O)[C@@H](NC(=O)Cc3csc(N)n3)[C@H]2SC1`, the Potency is 4.53 µM (active) in assay [1] and 12.6 µM (active) in assay [2]. For `O=C1CN(/N=C/c2ccc([N+](=O)[O-])o2)C(=O)N1`, in that order: “inactive” and “inactive”. For the compound `CN1[C@@H](CC(=O)c2ccccc2)CCC[C@H]1C[C@H](O)c1ccccc1`, the Potency entry in assay [1] and in assay [2] was “inactive” each time. For `NC[C@H]1O[C@@H](n2cnc3c(N)ncnc32)[C@H](O)[C@@H]1O`, the Potency entry in assay [1] and in assay [2] was “inactive” in each case.

As for `CNCC[C@H](Oc1ccc(C(F)(F)F)cc1)c1ccccc1`, the Potency entry in assay [1] and in assay [2] was “inactive” in each case.

Regarding `Cn1c(=O)c(-c2c(Cl)cccc2Cl)cc2cnc(Nc3ccc(N4CCOCC4)cc3)nc21`, the Potency result in assay [1] and in assay [2] was “inactive” in each case. In the case of `c1ccc(-c2ccccn2)nc1`, the Potency result in assay [1] and in assay [2] was “inactive” each time. Turning to `CCCCCCCCCCCC(=O)[O][Sn]([CH2]CCC)([CH2]CCC)[O]C(=O)CCCCCCCCCCC`, in assay [1], the Potency result was “inactive”. Turning to `OCC1O[C@H](O)C(Cl)C(O)C1O` (stereo partly specified), the Potency result in assay [1] and in assay [2] was “inactive” in each case.

In the case of `CC1(C)S[C@@H]2[C@H](NC(=O)[C@H](N)c3ccccc3)C(=O)N2[C@H]1C(=O)O`, in assay [1], the Potency entry was “inactive”. In the case of `COc1ccccc1CN[C@@H]1CCCN[C@@H]1c1ccccc1`, the Potency entry in assay [1] and in assay [2] was “inactive” throughout. As for `CCCCCC[C@@H](O)C/C=C\CCCCCCCC(=O)O`, the Potency result in assay [1] is “inactive”. As for `Cc1ccc(S(=O)(=O)/C=C/C#N)cc1`, the Potency entry in assay [1] and in assay [2] was “inactive” in each case.

Consider `CN1C2CC(OC(=O)[C@H](CO)c3ccccc3)CC1C1OC12` (stereo partly specified), for which the Potency entry in assay [1] and in assay [2] was “inactive” in each case. Consider `CCCSc1ccc2nc(NC(=O)OC)[nH]c2c1`, for which the Potency result in assay [1] and in assay [2] was “inactive” throughout.

For `C=C[C@@H]1CN2CC[C@@H]1C[C@H]2[C@H](O)c1ccnc2ccc(OC)cc12`, the Potency entry in assay [1] and in assay [2] was “inactive” in each case. For `CCCCCCCCCCCCCCCCCC(=O)OC(CC(=O)O)C[N+](C)(C)C` (stereo unspecified), the Potency result in assay [1] and in assay [2] was “inactive” in each case. Consider `CCCCCCCCCCCCCCCC(=O)OC(CC(=O)O)C[N+](C)(C)C` (stereo unspecified), for which the Potency result in assay [1] and in assay [2] was “inactive” each time. Take `CN1CC(=O)N/C1=N/C(=O)Nc1cccc(Cl)c1`: the Potency entry in assay [1] and in assay [2] was “inactive” each time. Take `Oc1cc2c(cc1O)CN(C(=S)NCCc1ccc(Cl)cc1)CCC2`: the Potency entry in assay [1] and in assay [2] was “inactive” in each case. Take `CN1CCc2cc(NC(=O)Nc3cccnc3)ccc21`: the Potency entry in assay [1] and in assay [2] was “inactive” each time. Consider `c1cnc2c(c1)ccc1cccnc12`, for which the Potency entry in assay [1] and in assay [2] was “inactive” each time. With `C=CCCCCCCCCC(=O)O`, the Potency result in assay [1] and in assay [2] was “inactive” throughout. On to `S=C(S)OC1CC2CC1C1CCCC21` (stereo unspecified), for which the Potency result in assay [1] and in assay [2] was “inactive” in each case. With `O=C1/C(=C/c2ccsc2)CC/C1=C\c1cccs1`, the Potency entry in assay [1] and in assay [2] was “inactive” throughout.
